Columns and labels:
Assay in all cases: growth AUC relative to DMSO control (median of replicates) (fraction); higher = more growth (less inhibition), active = hit call of the paper
Conditions in all cases: 20 µM; 24 h;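 active = AUC reduced over 20% with Padj below 0.05 in at least 2 of 3 replicates; inactive = otherwise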
[1] = test system: Akkermansia muciniphila
Summary of the method: (§1)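 Gut bacterial monocultures were grown anaerobically at 37 °C in mGAM, starting at OD600 0.05, with 20 µM compound (1% DMSO) in round-bottom 96-well plates under pierced gas-permeable seals. OD600 was read hourly for 24 h. Area under the growth curve (minimum OD set to 0) was normalised to the plate median of DMSO controls, or to row and column medians on the industrial chemical plate. The value is the median of three biological replicates grown on separate days.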

[2] = test system: Bacteroides caccae
Summary of the method: as §1

[3] = test system: Bacteroides clarus
Summary of the method: as §1

[4] = test system: Bacteroides dorei
Summary of the method: as §1

[5] = test system: Bacteroides stercoris
Summary of the method: as §1

[6] = test system: Bacteroides thetaiotaomicron
Summary of the method: as §1

[7] = test system: Bacteroides uniformis
Summary of the method: as §1

[8] = test system: Bifidobacterium longum subsp. longum
Summary of the method: as §1

[9] = test system: Clostridium difficile
Summary of the method: as §1

[10] = test system: Collinsella aerofaciens
Summary of the method: as §1

Measured: growth AUC

O=P(OCCCl)(OCCCl)OCCCl
active: [1] 0.628 | [5] 0.651
inactive: [2] 0.985 | [3] 0.986 | [4] 0.995 | [6] 0.972 | [7] 0.874 | [8] 0.895 | [9] 0.963 | [10] 0.977

CC1(C)C(/C=C(\Cl)C(F)(F)F)C1C(=O)OC(C#N)c1cccc(Oc2ccccc2)c1 (stereo not given)
inactive: [1] 0.989 | [2] 0.951 | [3] 1.02 | [4] 1.01 | [5] 1.19 | [6] 0.995 | [7] 0.993 | [8] 1.12 | [9] 1.04 | [10] 0.969

O=C(O)COc1nc(Cl)c(Cl)cc1Cl
inactive: [1] 1.13 | [2] 0.874 | [3] 0.989 | [4] 0.94 | [5] 1.19 | [6] 1 | [7] 0.993 | [8] 1.04 | [9] 0.963 | [10] 0.99

CCOP(=S)(OCC)Oc1cc(C)nc(N(CC)CC)n1
inactive: [1] 1.03 | [2] 0.926 | [3] 0.979 | [4] 0.976 | [5] 0.938 | [6] 0.961 | [7] 0.943 | [8] 1.01 | [9] 1 | [10] 0.994

COP(=S)(Oc1cc(Cl)c(Br)cc1Cl)c1ccccc1 (stereo not given)
inactive: [1] 0.925 | [2] 0.949 | [3] 0.928 | [4] 1.02 | [5] 1.44 | [6] 0.98 | [7] 0.993 | [8] 1.02 | [9] 1.03 | [10] 0.976

CCC(C)n1c(=O)[nH]c(C)c(Br)c1=O (stereo not given)
inactive: [1] 1.12 | [2] 0.833 | [3] 0.99 | [4] 0.952 | [5] 1.13 | [6] 0.911 | [8] 1.02 | [9] 0.945 | [10] 0.96
active: [7] 0.775

C#CCC1=C(C)C(OC(=O)C2C(C=C(C)C)C2(C)C)CC1=O (stereo not given)
inactive: [1] 1.05 | [2] 0.892 | [3] 1.04 | [4] 0.964 | [5] 1.01 | [6] 1.01 | [7] 0.932 | [8] 1.02 | [9] 0.969 | [10] 0.985

CC(Oc1cc(Cl)c(Cl)cc1Cl)C(=O)O (stereo not given)
inactive: [1] 0.958 | [2] 1 | [3] 0.949 | [4] 0.979 | [5] 0.973 | [6] 0.99 | [7] 0.987 | [8] 0.787 | [9] 1.02 | [10] 1.01

BrCCBr
inactive: [1] 1.11 | [2] 0.998 | [3] 1.01 | [4] 1.02 | [5] 1.17 | [6] 0.987 | [7] 1 | [8] 1.03 | [9] 0.997 | [10] 0.995

CCN(CC)N=O
inactive: [1] 1 | [2] 1 | [3] 1 | [4] 1.04 | [5] 1.04 | [6] 1.01 | [7] 1 | [8] 1.05 | [9] 1.02 | [10] 0.991

CN1CSC(=S)N(C)C1
inactive: [1] 1.02 | [2] 1.01 | [3] 0.939 | [4] 1.03 | [5] 0.942 | [6] 0.976 | [7] 1.05 | [8] 1.01 | [9] 0.976 | [10] 1.07

CC1(C)C(C=C(Cl)Cl)C1C(=O)OC(C#N)c1ccc(F)c(Oc2ccccc2)c1 (mixture of isomers)
inactive: [1] 1.08 | [2] 1 | [3] 1.01 | [4] 0.995 | [5] 0.95 | [6] 1.01 | [7] 0.98 | [8] 0.975 | [9] 0.979 | [10] 0.947

O=C1C=CC(=O)C=C1
inactive: [1] 0.97 | [2] 0.991 | [3] 0.992 | [4] 1.01 | [5] 1.02 | [6] 1.01 | [7] 1 | [8] 1.01 | [9] 0.997 | [10] 0.992

C[C@@H](Oc1ccc(Oc2ncc(C(F)(F)F)cc2Cl)cc1)C(=O)O
inactive: [1] 0.971 | [2] 0.97 | [3] 0.964 | [4] 0.942 | [5] 1.02 | [6] 0.992 | [7] 0.975 | [8] 0.912 | [9] 0.99 | [10] 0.994

CN(C)C1CSSSC1.O=C(O)C(=O)O
inactive: [1] 0.941 | [2] 0.98 | [3] 0.974 | [4] 1.17 | [5] 0.905 | [6] 1.07 | [7] 1.23 | [8] 0.964 | [9] 1.05 | [10] 1.03

FC(F)C(F)(F)OCC(Cn1cncn1)c1ccc(Cl)cc1Cl (stereo not given)
inactive: [1] 0.949 | [2] 0.967 | [3] 0.921 | [4] 0.924 | [5] 0.957 | [6] 0.921 | [7] 0.957 | [8] 0.967 | [9] 0.985 | [10] 0.93

O=c1c2cc(F)ccc2nc(-n2cncn2)n1-c1ccc(Cl)cc1Cl
inactive: [1] 0.855 | [2] 0.976 | [3] 0.979 | [4] 1.05 | [5] 1 | [6] 0.925 | [7] 0.937 | [8] 0.791 | [9] 1.12 | [10] 1.07

CC1CCCCC1NC(=O)Nc1ccccc1 (mixture of isomers)
inactive: [1] 0.952 | [2] 1 | [3] 0.967 | [4] 0.993 | [5] 0.973 | [6] 0.969 | [7] 0.959 | [8] 0.898 | [9] 1.01 | [10] 0.976

Cc1cccc(C)c1N
inactive: [1] 0.917 | [2] 1.04 | [3] 0.973 | [4] 1.01 | [5] 1.03 | [6] 1.04 | [7] 1.06 | [8] 1.04 | [9] 0.997 | [10] 0.985

COc1ccccc1N
inactive: [1] 1 | [2] 1.02 | [3] 1.04 | [4] 1.01 | [5] 1.16 | [6] 1.02 | [7] 1.02 | [8] 1.05 | [9] 1.01 | [10] 1.02

CNc1cnn(-c2cccc(C(F)(F)F)c2)c(=O)c1Cl
inactive: [1] 0.94 | [2] 0.979 | [3] 1.02 | [4] 1.01 | [5] 0.914 | [6] 0.994 | [7] 0.991 | [8] 0.989 | [9] 0.937 | [10] 1.03

Cc1ccccc1C(=O)Nc1cccc(OC(C)C)c1
inactive: [1] 0.926 | [2] 1.01 | [3] 0.992 | [4] 1 | [5] 0.993 | [6] 0.928 | [7] 0.945 | [8] 1.02 | [9] 0.984 | [10] 1

COP(=O)(OC)OC=C(Cl)Cl
inactive: [1] 1.04 | [2] 1.05 | [3] 1.01 | [4] 0.984 | [5] 1.17 | [6] 1.03 | [7] 1.03 | [8] 1.04 | [9] 1.05 | [10] 1.01

O=[N+]([O-])c1ccc(Oc2ccc(C(F)(F)F)cc2[N+](=O)[O-])cc1
inactive: [1] 0.834 | [2] 0.929 | [3] 0.878 | [4] 0.88 | [5] 1.05 | [6] 0.92 | [7] 0.917 | [8] 0.936 | [9] 1.02 | [10] 0.93

CCOC(=O)C(SP(=S)(OC)OC)c1ccccc1 (stereo not given)
inactive: [1] 0.867 | [2] 0.974 | [3] 0.933 | [4] 0.973 | [5] 0.986 | [6] 0.938 | [7] 0.929 | [8] 1 | [9] 1.04 | [10] 1

CCNc1nc(Cl)nc(NC(C)C)n1
inactive: [1] 1.05 | [2] 0.956 | [3] 1.01 | [4] 0.945 | [5] 0.964 | [6] 1.01 | [7] 1.01 | [8] 1.02 | [9] 0.944 | [10] 1.04

CCC(C)c1cc([N+](=O)[O-])cc([N+](=O)[O-])c1OC(=O)C=C(C)C (stereo not given)
active: [3] 0.74 | [5] 0.473 | [7] 0.479
inactive: [1] 1.15 | [2] 0.986 | [4] 0.801 | [6] 0.802 | [8] 0.879 | [9] 0.989 | [10] 0.956

O=C(NC(=O)c1c(F)cccc1F)Nc1cc(Cl)c(Oc2ncc(C(F)(F)F)cc2Cl)c(Cl)c1
inactive: [1] 1.02 | [2] 0.996 | [3] 0.997 | [4] 0.988 | [5] 1.07 | [6] 1.03 | [7] 0.977 | [8] 1.14 | [9] 1 | [10] 1.11

CC/C(=N\OC/C=C/Cl)C1=C(O)CC(C2CCOCC2)CC1=O (stereo not given)
inactive: [1] 1.04 | [2] 0.993 | [3] 1.03 | [4] 1 | [5] 1.03 | [6] 1.02 | [7] 0.985 | [8] 1.37 | [9] 1.01 | [10] 1.03
